Results taken from PubChem BioAssay (NCI).
Compounds without any hit were thinned out: in the full panel of roughly 83,000, 20% have a hit.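 Percent growth is the endpoint: 0 to 100 indicates growth inhibition (40 means 60% inhibition), 0 means no net growth, and negative values indicate cell death.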 Unmarked numbers belong to inactive results. Active and inactive are the calls of the source. How the source made its calls: active means growth percent below 10; inactive means the rest.

What was measured:
Test in all cases: NCI-60 one-dose screen, 48 h (100 = growth as untreated, 0 = no growth, -100 = all killed)
Settings in all cases: 10 µM unless noted
[1] = tested on: NCI-H23 lung
[2] = tested on: NCI-H226 lung
[3] = tested on: NCI-H322M lung
[4] = tested on: HOP-62 NSCLC
[5] = tested on: NCI-H460 lung
[6] = tested on: HOP-92 NSCLC
[7] = tested on: NCI-H522 lung
[8] = tested on: A549/ATCC NSCLC
[9] = tested on: 786-0 renal
[10] = tested on: COLO 205 colon
[11] = tested on: DU-145 prostate
[12] = tested on: K-562 leukemia
[13] = tested on: MALME-3M melanoma
[14] = tested on: MDA-MB-231 breast
[15] = tested on: RXF 393 renal
[16] = tested on: SF-268 CNS
[17] = tested on: SF-295 CNS
[18] = tested on: SF-539 CNS
[19] = tested on: UACC-257 melanoma
[20] = tested on: M14 melanoma

Cn1cc(-c2cc(N)n3nc(-c4c[nH]c5ccc(F)cc45)cc3n2)c2cccnc21
growth [1]: -68.2% (active) | growth [2]: -67.5% (active) | growth [3]: -37.5% (active) | growth [4]: -85.9% (active) | growth [5]: -50.6% (active) | growth [6]: -73.7% (active) | growth [7]: -68.8% (active) | growth [8]: -87.1% (active) | growth [9]: -95.2% (active) | growth [10]: -79.1% (active) | growth [11]: -75.7% (active) | growth [12]: -32% (active) | growth [13]: -93% (active) | growth [14]: -85.9% (active) | growth [15]: -81.2% (active) | growth [16]: -27% (active) | growth [17]: -93.9% (active) | growth [18]: -96.3% (active) | growth [19]: -87.3% (active) | growth [20]: -89.5% (active)

O=C1/C(=C/C=C/c2ccco2)SC(=S)N1CC(=S)C1C=CS(=O)(=O)C1 (stereo not given)
growth [1]: 83.1% | growth [2]: 89.1% | growth [3]: 38.8% | growth [4]: 130% | growth [5]: 29.2% | growth [6]: 121% | growth [7]: 32.5% | growth [8]: 47.7% | growth [9]: 91.2% | growth [10]: 76% | growth [11]: 97.4% | growth [12]: 75% | growth [13]: 83.3% | growth [14]: 85.8% | growth [15]: 79.4% | growth [16]: 91% | growth [17]: 88.9% | growth [18]: 99% | growth [19]: 92.3% | growth [20]: 98.9%

Fc1ccccc1CNc1nc(SCCN2CCOCC2)nc2c1cnn2CC(Cl)c1ccc(Br)cc1 (stereo not given)
growth [1]: 45.1% | growth [2]: 31.8% | growth [3]: 75.2% | growth [4]: 40% | growth [5]: 17% | growth [6]: 26% | growth [7]: 58.1% | growth [8]: 27.7% | growth [9]: 8.8% (active) | growth [10]: -9.47% (active) | growth [11]: 60.5% | growth [12]: 3.13% (active) | growth [13]: -15.7% (active) | growth [14]: 12.6% | growth [15]: -13.9% (active) | growth [16]: 41.4% | growth [17]: -3.31% (active) | growth [18]: -3.45% (active) | growth [19]: 8.02% (active) | growth [20]: 29%

O=C(CSc1nnc(-c2ccc(-c3nc4ccc(Cl)cc4[nH]3)cc2)o1)Nc1ccc(Br)cc1
growth [1]: -34.7% (active) | growth [2]: -46.9% (active) | growth [3]: 9.95% (active) | growth [4]: -31.1% (active) | growth [5]: -72.3% (active) | growth [6]: -7.8% (active) | growth [7]: -23.3% (active) | growth [8]: -38.9% (active) | growth [9]: -44.1% (active) | growth [10]: 94.1% | growth [11]: 39.1% | growth [12]: 15% | growth [13]: -20.2% (active) | growth [14]: -76% (active) | growth [15]: -50.9% (active) | growth [16]: 28.5% | growth [17]: 8.38% (active) | growth [18]: -96.3% (active) | growth [19]: 13.1% | growth [20]: 2.92% (active)

COC(=O)c1c(C(=O)OC)c2c3ccccc3c3ccccc3n2c1C(=O)C(C)(C)C
growth [1]: 82.8% | growth [2]: 85.7% | growth [3]: 105% | growth [4]: 118% | growth [5]: 80.3% | growth [6]: 55.7% | growth [7]: 73.6% | growth [8]: 101% | growth [9]: 86.6% | growth [10]: 80.1% | growth [11]: 95.7% | growth [12]: 47.1% | growth [13]: 100% | growth [14]: 73.5% | growth [15]: 82.3% | growth [16]: 89.3% | growth [17]: 81.7% | growth [18]: 83.3% | growth [19]: 94.8% | growth [20]: 74.3%

Oc1ccc(Cl)c(Nc2ncnc3c2cnn3CC(Cl)c2ccc(Br)cc2)c1 (stereo not given)
growth [1]: 65.8% | growth [2]: 84% | growth [3]: 67% | growth [4]: 58.1% | growth [5]: 67.1% | growth [6]: 8.3% (active) | growth [7]: 52.6% | growth [8]: 53.9% | growth [9]: 63.9% | growth [10]: 90.9% | growth [11]: 50.8% | growth [12]: 1.88% (active) | growth [13]: 57.4% | growth [14]: 26.4% | growth [15]: -8.51% (active) | growth [16]: 26.7% | growth [17]: 60.3% | growth [18]: 29.1% | growth [19]: 80.1% | growth [20]: 65.4%

CS(=O)(=O)Nc1cc(-c2ccc3ncnc(N4CCc5cc(F)c(Cl)cc54)c3c2)cnc1Cl
growth [1]: 4.88% (active) | growth [2]: 8.15% (active) | growth [3]: 8.81% (active) | growth [4]: 27.8% | growth [5]: 12.1% | growth [6]: -20.7% (active) | growth [7]: 17.7% | growth [8]: -3.2% (active) | growth [9]: 4.55% (active) | growth [10]: -1.45% (active) | growth [11]: 10.5% | growth [12]: 35.8% | growth [13]: -21.2% (active) | growth [14]: -17.8% (active) | growth [15]: -5.59% (active) | growth [16]: 14.9% | growth [17]: -23.8% (active) | growth [18]: -22.7% (active) | growth [19]: -2.81% (active) | growth [20]: 9.59% (active)
